Measurements: the supplement of paper PMC3334620
Whole data set: some 33,000 sequences, median “E-score (-0.5 to 0.5)” near -0.056, cut for the highest 2% near 0.38. The full list was thinned out, with the highest values kept by preference.

target: Stb4 (UniProt P50104); test: PBM E-score (8-mer binding enrichment) (E-score (-0.5 to 0.5)); higher = stronger / more preferred TF binding; conditions: protein concentration: 200 nM; construct: GST-DNA-binding domain
Description: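 Universal 'all 10-mer' protein binding microarrays (Agilent AMADID 015681) probed with GST-tagged S. cerevisiae TFs (full-length or DBD) made by in vitro transcription/translation (PURExpress), about 100-200 nM. Bound TF was detected with fluorescent anti-GST. Each ungapped 8-mer (which stands for itself and its reverse complement) is scored by the PBM enrichment score (E-score), a modified Wilcoxon-Mann-Whitney statistic from -0.5 to +0.5, computed with the Universal PBM Analysis Suite. Scale: above 0.35 generally sequence-specific binding.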

Sequence of UniProt P50104 (P50104 whole entry, the tested form may be a part): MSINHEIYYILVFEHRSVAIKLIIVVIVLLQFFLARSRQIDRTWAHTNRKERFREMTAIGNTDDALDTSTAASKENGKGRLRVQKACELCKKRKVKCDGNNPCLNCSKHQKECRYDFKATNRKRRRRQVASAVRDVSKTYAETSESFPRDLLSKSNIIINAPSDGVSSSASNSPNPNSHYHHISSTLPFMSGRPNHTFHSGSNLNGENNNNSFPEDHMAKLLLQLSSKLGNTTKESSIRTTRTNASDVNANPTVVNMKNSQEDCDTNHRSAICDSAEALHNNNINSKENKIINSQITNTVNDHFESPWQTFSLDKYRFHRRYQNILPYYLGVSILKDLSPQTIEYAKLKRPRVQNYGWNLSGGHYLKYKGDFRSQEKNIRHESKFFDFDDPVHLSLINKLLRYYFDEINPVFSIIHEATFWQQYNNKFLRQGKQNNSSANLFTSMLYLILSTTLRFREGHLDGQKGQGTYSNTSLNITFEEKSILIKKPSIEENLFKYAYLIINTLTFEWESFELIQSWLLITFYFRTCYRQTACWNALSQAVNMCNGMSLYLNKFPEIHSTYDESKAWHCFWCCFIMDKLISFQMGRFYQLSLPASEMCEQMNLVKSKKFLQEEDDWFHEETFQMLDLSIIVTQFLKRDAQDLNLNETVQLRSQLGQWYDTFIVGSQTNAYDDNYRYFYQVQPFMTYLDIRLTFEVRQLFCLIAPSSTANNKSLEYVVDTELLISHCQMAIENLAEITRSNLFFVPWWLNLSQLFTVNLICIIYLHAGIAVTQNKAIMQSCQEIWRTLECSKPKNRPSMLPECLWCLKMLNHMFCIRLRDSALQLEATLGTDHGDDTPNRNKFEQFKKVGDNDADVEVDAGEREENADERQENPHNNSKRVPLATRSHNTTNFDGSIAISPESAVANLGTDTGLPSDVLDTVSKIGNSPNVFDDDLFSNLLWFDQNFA

Sequence	PBM E-score
GCGAGCGA	-0.0989
CCGGATCG	0.413
AACCGATC	0.253
AAGGCTAG	-0.127
CCTGAACC	-0.232
ACCGAGCT	0.365
ATCTTGTA	-0.0999
GCCGGAGC	0.283
CGAGCCAA	0.00699
CTAATCGA	-0.105
CCCGAATC	0.397
AATTGAAG	-0.06
CCGAAGAA	0.402
AACAAGAG	-0.186
TTCCGGAA	0.46
CTTCGAAC	-0.00115
CACTGCCA	-0.176
CCGAGACG	0.41
CACGCTCG	0.119
CCGCTTTA	0.138
CCGGTATA	0.214
GGAGTATA	0.235
CTGGAAAA	-0.00258
GTCGAAAA	-0.122
AGGTTCCC	-0.0987

Sequence	PBM E-score
CCTCGGAA	0.484
ATCGGGTG	0.366
GATCGGCA	0.349
TCGGGACA	0.408
GGGGTATA	0.06
GACGAGGC	-0.0506
ACGCTCAT	-0.276
ACGACGGA	0.22
ACCCCGAG	0.333
CTGATATC	0.136
GGCCCACC	0.0688
GACCCGGA	0.323
ACCGGAAA	0.384
CCTAGGGC	-0.153
ACGAGGGC	-0.0578
ACCACATG	-0.182
ACGGGTCA	0.0265
ATCCACGG	0.109
AGCCGGAA	0.395
CAGAGAAG	-0.0211
CGTCGGCA	0.38
CATCCTAA	-0.079
GACCCGAA	0.428
CATATCCG	0.403
AAGGGAGC	-0.0979

Sequence	PBM E-score
CCGGGTAC	0.375
CGTTCTCC	-0.0997
ATGACGAC	0.0312
ATCCGGCC	0.394
AGGTTCCG	0.383
CGTTCCAG	-0.0906
ATCGACGC	-0.126
GGAAAGTA	0.172
TTCAGAAA	-0.23
GTCCTCCA	-0.138
TACTTCTA	-0.254
TCCCCGAA	0.37
ACATTGAT	0.0749
GAACCACC	0.218
GTCTATTA	-0.00563
GAGCCGAC	0.296
AGTAGGGG	0.0719
CATACAGA	-0.0776
CGGGTACC	0.312
CGGACCTC	0.124
GGTTCGCA	0.0434
AGCAACTC	-0.0301
CTCGGCCA	0.251
CACTTGAG	-0.265
ATCCGGCG	0.368

Sequence	PBM E-score
ATCTTCGC	0.016
CGATGATA	0.122
GTGGTCCA	-0.0876
ACGAGGTC	-0.278
CCGGATAG	0.424
AATGCAGC	-0.19
CTTTCTGA	-0.25
ATTGGGGA	-0.245
CCTTCCGA	0.451
GAACGCGA	-0.0119
AGATCTAG	-0.255
ACCCGACA	0.402
ATGGGACA	-0.0554
CACGGAGC	0.174
AACGGAAG	0.284
ATGCCGAA	0.433
AGGGCCGA	0.232
CTTTCCCA	-0.053
GCCCGGTA	0.263
ACTAAGCG	-0.0604
TTCTACAA	-0.129
AATGTGGA	-0.0863
CTGAGGTC	-0.243
ATTAGGCA	-0.144
CTCTCGTC	-0.0633

Sequence	PBM E-score
CTCGAGTC	-0.0623
CATCGCCA	-0.0625
TCGGGTCA	0.427
CTTCCGGC	0.392
AGATACAC	-0.107
GCGAGTCC	-0.0651
CCTACCCA	-0.208
GCTCCCAA	-0.272
CCGTTCCA	0.183
CATAGTGG	-0.102
CCTCGGCA	0.461
GCGATTGA	-0.113
CTGCCATC	-0.0272
GGTTTTAA	0.126
AAATCTCA	-0.0445
CGGAATCA	0.388
AGAGCCGA	0.39
GCGCTGAC	-0.0933
CCGAACGC	0.415
CGCATCCC	-0.0101
TAACCGCA	0.154
CCCGGAAG	0.417
ACGAGGAG	-0.349
TCCGCAGA	0.0922
AGACCCGA	0.419

Sequence	PBM E-score
GCCTCGTA	-0.0917
ACGCTCGG	0.42
TGGATAAA	0.027
ACTGCCCG	0.123
ACGGGTAA	0.328
CGAGCCGC	0.328
CTAGCCAA	-0.0164
CAGGAACG	-0.144
ACCCGATG	0.399
CGGGCTGA	0.0911
ACTCAGTG	-0.208
AAAGACAT	-0.14
AAGGTAGG	-0.0211
ACTCGTCT	-0.126
CGGAAATC	0.366
GTTTCGGA	0.43
CAATGTAA	0.112
CTTCCAAA	-0.174
AGGGGAAT	0.0637
AGCCGAAC	0.411
GCTCGGCC	0.289
TACGAACA	-0.191
AGACGGAC	-0.0259
CCTTAGTC	-0.155
CAGAGCGG	-0.0262

Sequence	PBM E-score
ACGAAGTA	-0.0487
GGGATCAC	-0.0541
GATAGCGA	-0.0238
GGGACCGA	0.265
ACTTGGTA	-0.265
CAGGAAAG	-0.2
CCCGAGTA	0.383
GGCTATAA	0.104
GATCGGTA	0.407
CCGCCGAG	0.394
GCGGTTAA	0.17
TATTTCGA	0.00011
CCGAAAAG	0.384
GCGAAAGA	-0.166
ATTCGGCC	0.271
CCGAGAAA	0.451
CTCGCCGC	0.0149
AGTCACTG	-0.274
TCGGCCGA	0.419
CGGATCCA	0.36
AATCCGTA	0.12
CTGGGAAA	-0.168
ACGGACGC	-0.0449
AACCGATG	0.222
GTCAGCGA	-0.138

Sequence	PBM E-score
CTTCCGAC	0.457
AATCCGTG	0.172
ACTCGGCG	0.326
CCTGGGTC	-0.126
CACCGAGA	0.222
ATCCTCTG	-0.208
ACACTGAG	-0.128
GCCGAGTA	0.374
AGGATACC	0.0351
ACAGATTG	-0.0283
GGCACACC	0.0691
GATTGCGC	-0.00733
ACGGAACG	0.327
CCCGAGGC	0.388
CGCAAGAA	0.0756
ATGGGATG	-0.0874
CGGTGCTA	0.103
ACCGACCA	0.141
CAGGTGTA	-0.327
AAGGCGGG	-0.0393
CGTCGGGA	0.383
ACTCGGGA	0.44
GTAACCCA	-0.0452
GGGATAGA	-0.0799
CTCGGTAC	0.383

Sequence	PBM E-score
CGTTCCTA	-0.00632
CCGATACG	0.307
CGGATAGC	0.394
AATCCGCC	0.218
CGTTGATA	0.0343
ACTCGTAA	0.0295
ATGCCGAG	0.423
CCGAGAAC	0.414
ACGGTGTC	0.0812
TACCCCGA	0.342
ACCGAGCG	0.38
AGCCTAGG	-0.0301
ACGTTTTC	0.0722
GTGAAGAA	-0.139
CAAAATCA	-0.00631
GATTAGCA	-0.177
CCGAAGTA	0.418
AAGATGTG	-0.156
GCAGCCGC	0.154
CTTGCCTA	-0.286
ATTTATGC	-0.126
AGCGCTCG	-0.0312
AATTCGTA	0.0882
GAACCCGA	0.338
ATTGCCGA	0.451

Sequence	PBM E-score
ATTAGAAT	-0.0347
CTGAAACA	0.0153
ACTGTCTG	-0.0825
CATTCGTA	-0.194
CTAGGATA	-0.0673
TATCGGGA	0.361
ATAGCCTC	-0.00394
ATGCGGAA	0.332
CTACTGAC	-0.0845
GTGATGGA	-0.00596
CGCCTCCC	-0.0433
CACCCAGG	-0.115
CCGAATTC	0.398
AACGGAAC	0.348
CGGGTAAA	0.424
CAATCTGA	-0.0386
CAGGGCAC	-0.15
AACGCACC	-0.0468
CCGCCGAA	0.4
CAGAAGTC	-0.174
ACGTCCCT	-0.32
AGTTCCGC	0.324
CCGAGACA	0.372
CGCGGATA	0.4
AACGATAT	-0.0769

Sequence	PBM E-score
AAGTTCCT	-0.00611
CCCGGACG	0.163
ATGATTCG	0.0336
GCGCAAAC	-0.0362
GTAACGGA	0.281
CCCGGGAC	0.387
AGTTAGAG	-0.174
ATATTCCG	0.393
GGGATCTA	0.0821
CTTTCGTC	-0.0646
GTTCGGAA	0.474
ATTCGGGG	0.34
AAAGAGCT	-0.128
ATCCGGAA	0.436
TATGCCAA	-0.209
ACCGAGGG	0.27
ACCGAGAC	0.357
CGACTTGA	-0.0925
CACCCGAC	0.384
CGGAACCA	0.41
CAATTTGA	-0.046
ACGAGCGG	0.0575
CCTTCCTA	-0.354
CCTTTTCC	0.0594
ATAGCTTA	-0.106

Sequence	PBM E-score
CGCCGAAA	0.34
CTTTCGTA	-0.177
GTTGGAAA	0.0285
AGCTGGAT	-0.0862
CCTCGCTA	-0.29
AACCGCCG	0.22
AATACCCG	0.431
CCGAGGTA	0.401
AGCCGAAT	0.426
AGTCGTAT	-0.147
CCCTTCGC	-0.135
GTTGCCAA	-0.164
CACTTGGA	-0.087
ATCGGATG	0.451
CCGGGGTA	0.155
CATCGGAG	0.204
TGCTAAAA	-0.205
ATTGGGTG	-0.0143
CCTATATA	-0.103
ATACTAAT	-0.00279
ATCTCCGG	0.345
CGCGCCAG	0.104
CCGAGAGC	0.388
CCGAGGCC	0.436
CGTTCCGC	0.412

Sequence	PBM E-score
GATTATCA	0.0201
CTCAGATC	-0.103
ACATCCCA	-0.0846
CACGGATG	0.338
AGCTTCCG	0.423
TCATCCAA	-0.191
GTCGAACA	-0.044
CATCAACC	0.00345
GACGGATA	0.385
TATTTTGA	-0.151
TACCGAAA	0.385
ACCGAATC	0.357
GTGCCGAA	0.441
TGTCGGAA	0.416
ACTAGAAC	0.0472
AGCAGTAC	0.0047
CCTCGGTA	0.38
CTTCCGGA	0.396
GTGAAAGA	0.0652
CTACGGAA	0.222
ACGGAAAC	0.375
GCCGAATA	0.427
ATCGCATG	-0.117
AATGAGGC	-0.312
ACTTGCGC	-0.0787

Sequence	PBM E-score
AAGCTAGG	0.0266
CTCAGTGC	-0.109
GTCGGGAA	0.377
CACCGAGC	0.295
ACATTGCT	-0.233
CGGAACCC	0.359
CGGATGTC	0.426
ATGCAGAG	-0.146
ACTGAAAT	-0.18
CCATTCCG	0.35
GTCGAGAC	0.0445
CCTATGAG	-0.227
AGTCCCGC	0.15
GTATCGGA	0.39
GTTCCGAA	0.479
AGAATAAA	-0.194
ATCCGACA	0.442
AGAGACCC	-0.0488
AACTCGCG	-0.00482
ACCGGAGC	0.244
AGGGAAGA	-0.277
GCGAGAAC	-0.021
